The record followed here is PubChem BioAssay (NCI).

About 83,000 compounds went through this panel and 20% of them were active in at least one assay; those are over-represented in the sample as a whole.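 How to read the values: 0–100, growth inhibition (40 = 60% inhibited); 0, no net growth; -100 to 0, cell death (-40 = 40% of starting cells died; -100 = all dead).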 Unmarked numbers belong to inactive results. Activity calls are given as the source filed them. Rule for the calls: active = growth percent below 10; inactive = the rest.

The subject of the first assay is SNB-19 CNS. Put plainly: NCI-60 one-dose screen, 48 h (100 = growth as untreated, 0 = no growth, -100 = all killed). The following applies: 10 µM unless noted.
As for `O=C(CN1CCOCC1)Nc1ccc2ncnc(Nc3ccc(OCc4cccc(F)c4)c(Cl)c3)c2c1`, the growth is 72.2%.

Take `Clc1cc(Cl)cc(N2N=C(c3cccc(Nc4ccncc4)c3)CC2c2ccccc2)c1` (stereo unspecified): the growth is 88.9%.

`C[C@]12CCc3nc(Nc4cccc(O)c4)sc3C1=CC[C@@H]1[C@@H]2CC[C@]2(C)/C(=N\NC(N)=S)CC[C@@H]12`: the growth was 57.9%.

Consider `Cc1c2c(cc[n+]1Cc1ccccc1)c1ccc(OCc3ccccc3)cc1n2Cc1ccccc1`, for which the growth was -13.3% (active).

For the compound `O=C(O)CNC(=O)CN1C(=O)c2ccccc2C1=O`, the growth is 108%.

Take `O=C(Nc1nc2ccc(C(=O)N3CCN(c4ccc(Cl)c(Cl)c4)CC3)cc2s1)c1ccc(NCCc2ccccc2)c([N+](=O)[O-])c1`: the growth is 100%.

In the case of `COc1ccccc1-c1c(-c2ccc(Cl)cc2)c2cc3c(cc2[nH]c1=O)OCCO3`, the growth is 94.9%.

In the case of `O=S(=O)(NCCNc1nccc(-c2c(-c3ccc(F)c(O)c3)nc3occn23)n1)c1ccccc1`, the growth is 73.8%.

Consider `Clc1cc(Cl)cc(N2N=C(c3cccc(Nc4ccncc4)c3)CC2c2ccc(Br)cc2)c1` (stereo unspecified), for which the growth is 85.8%.

On to `Cn1c(COC(=O)NCCn2ccnc2)nc2c(N3CCOCC3)nc(-c3ccccc3)nc21`, for which the growth was 8.21% (active).

With `Cc1c2c(cc[n+]1Cc1ccc(F)cc1)c1ccc(OCc3cccc(F)c3)cc1n2Cc1cccc(F)c1`, the growth was -90.3% (active).

Take `CCCOc1nc(SCCC)nc2c1cnn2-c1ccccc1`: the growth is 103%.

For the compound `Cc1ccc(/C=C/C(=O)c2ccc(N)cc2)c(C)c1`, the growth was 85.7%.

For `Cc1cc(C)c(C=O)c(C)c1`, the growth is 102%.

With `COc1ccc(-c2c(-c3ccccc3)noc2N)cc1OC`, the growth was 109%.

Turning to `O=C1c2cccnc2C(=O)c2nc3cc(N4CCN(C5CC5)CC4)ccc3nc21`, the growth is -81.5% (active).

Turning to `c1ccc(N2N=C(c3cccc(Nc4ccncc4)c3)CC2c2ccc3c(c2)OCO3)cc1` (stereo unspecified), the growth was 42.4%.

`COc1cc(NCC(C)(O)CN(CC(C)C)CC(C)C)c2nc(C)ccc2c1` (stereo unspecified): the growth was 87.9%.

Regarding `C[C@@H]1CN(Cc2ccc(/C=C/c3n[nH]c4ccc5nc(-c6cn[nH]c6C(F)(F)F)c6c(c5c34)CCCC6)cc2)C[C@H](C)O1`, the growth is 57.1%.

`CC1(C)CCCN1CCCN1c2ccccc2Sc2ccc(Cl)cc21`: the growth was 69.1%.

As for `CC1CCN(C(=O)OCc2nc3nc(Cl)nc(N4CCOCC4)c3[nH]2)CC1`, the growth is 60.3%.

On to `CC1(C)CN(c2cnc(C(=O)Nc3cc(F)cc4cccnc34)cn2)CCN1`, for which the growth was 93.1%.

Turning to `Cn1c(COC(=O)NCCN2CCOCC2)nc2c(N3CCOCC3)nc(-c3ccccc3)nc21`, the growth is 48.7%.

Another assay has as its system U251 CNS. The assay is described as above. The conditions noted are these: 10 µM unless noted.
In the case of `CCN(CC)CCCCCCNc1cc(OC)cc2cccnc12`, the growth is 5.33% (active).

For the compound `COc1ccccc1Nc1cc(O)c2c(=O)cc(-c3ccccc3)oc2c1`, the growth was 22.1%.

Turning to `COc1ccc(C(O)c2cc3c(N)c(C(=O)Nc4ccc(Cl)cc4)sc3nc2C)cc1` (stereo unspecified), the growth is 20.2%.

For the compound `COc1cc(NCC(O)CN(CC(C)C)CC(C)C)c2nc(C)ccc2c1` (stereo unspecified), the growth was 91.3%.

As to `CCCCCCCCCCN=C(N)N=C(N)N`, the growth was 34.8%.

For `COc1ccc(C(O)c2cc3c(N)c(C(=O)Nc4cccc(Br)c4C)sc3nc2C)cc1` (stereo unspecified), the growth is 20.9%.

As for `CCCCCCCCCCCCCCCCCCOc1ccccc1N`, the growth is 50.3%.

Turning to `CC(=O)O[C@H]1CC[C@@]2(C)[C@@H](CC[C@@H]3[C@@H]2CC[C@@]2(C)[C@H]3CC[C@]2(O)C(C)=O)C1`, the growth was 94%.

Take `CCC1(CC)NC(=O)c2c(c3ccc(Cl)c(Cl)c3n2C)C1C#N` (stereo unspecified): the growth was 96.1%.

On to `COc1ccc(C2CC(c3cccc(Nc4ccncc4)c3)=NN2c2cc(Cl)cc(Cl)c2)cc1` (stereo unspecified), for which the growth is -34.4% (active).

With `CC(=O)Nc1ccc(S(=O)(=O)NC2CCCCC2)cc1`, the growth is 91%.

With `Clc1ccc(N2N=C(c3cccc(Nc4ccncc4)c3)CC2c2ccccc2)cc1` (stereo unspecified), the growth was 90.4%.

For `CN1C2CCC1CN(c1cnc(C(=O)Nc3cc(F)cc4cccnc34)cn1)C2`, the growth was 64%.

With `C=Cc1cc[n+](CCCCCCCCCCCC)cc1`, the growth was 109%.

On to `CCCCCCCCCCCCCCCC(=O)OC[C@@]1(O)C[C@@]23CC[C@@H]4C(C)(C)[C@H](O)CC[C@@]4(C)[C@@H]2CC[C@H]1C3`, for which the growth is 107%.

For the compound `O=C(CN1CCOCC1)Nc1ccc2ncnc(Nc3ccc(OCc4cccc(F)c4)c(Cl)c3)c2c1`, the growth was 77.1%.

As to `Clc1cc(Cl)cc(N2N=C(c3cccc(Nc4ccncc4)c3)CC2c2ccccc2)c1` (stereo unspecified), the growth is -31.3% (active).

With `C[C@]12CCc3nc(Nc4cccc(O)c4)sc3C1=CC[C@@H]1[C@@H]2CC[C@]2(C)/C(=N\NC(N)=S)CC[C@@H]12`, the growth was 11.9%.

Consider `Cc1c2c(cc[n+]1Cc1ccccc1)c1ccc(OCc3ccccc3)cc1n2Cc1ccccc1`, for which the growth was -80.2% (active).

Turning to `O=C(O)CNC(=O)CN1C(=O)c2ccccc2C1=O`, the growth is 96.8%.

In the case of `O=C(Nc1nc2ccc(C(=O)N3CCN(c4ccc(Cl)c(Cl)c4)CC3)cc2s1)c1ccc(NCCc2ccccc2)c([N+](=O)[O-])c1`, the growth was 102%.

Take `COc1ccccc1-c1c(-c2ccc(Cl)cc2)c2cc3c(cc2[nH]c1=O)OCCO3`: the growth was 75.3%.

As to `O=S(=O)(NCCNc1nccc(-c2c(-c3ccc(F)c(O)c3)nc3occn23)n1)c1ccccc1`, the growth was 60.4%.

Consider `Clc1cc(Cl)cc(N2N=C(c3cccc(Nc4ccncc4)c3)CC2c2ccc(Br)cc2)c1` (stereo unspecified), for which the growth is -29.8% (active).

As for `Cn1c(COC(=O)NCCn2ccnc2)nc2c(N3CCOCC3)nc(-c3ccccc3)nc21`, the growth was -61% (active).

On to `Cc1c2c(cc[n+]1Cc1ccc(F)cc1)c1ccc(OCc3cccc(F)c3)cc1n2Cc1cccc(F)c1`, for which the growth is -89.4% (active).

With `CCCOc1nc(SCCC)nc2c1cnn2-c1ccccc1`, the growth is 107%.

For `Cc1ccc(/C=C/C(=O)c2ccc(N)cc2)c(C)c1`, the growth is 54.1%.

As for `Cc1cc(C)c(C=O)c(C)c1`, the growth is 101%.

For the compound `COc1ccc(-c2c(-c3ccccc3)noc2N)cc1OC`, the growth was 98%.

`O=C1c2cccnc2C(=O)c2nc3cc(N4CCN(C5CC5)CC4)ccc3nc21`: the growth is -32.6% (active).

In the case of `c1ccc(N2N=C(c3cccc(Nc4ccncc4)c3)CC2c2ccc3c(c2)OCO3)cc1` (stereo unspecified), the growth is 4.31% (active).

With `COc1cc(NCC(C)(O)CN(CC(C)C)CC(C)C)c2nc(C)ccc2c1` (stereo unspecified), the growth was 94.9%.

As for `C[C@@H]1CN(Cc2ccc(/C=C/c3n[nH]c4ccc5nc(-c6cn[nH]c6C(F)(F)F)c6c(c5c34)CCCC6)cc2)C[C@H](C)O1`, the growth is 46.1%.

For `CC1(C)CCCN1CCCN1c2ccccc2Sc2ccc(Cl)cc21`, the growth is 58.3%.

On to `CC1CCN(C(=O)OCc2nc3nc(Cl)nc(N4CCOCC4)c3[nH]2)CC1`, for which the growth was -89.2% (active).

In the case of `CC1(C)CN(c2cnc(C(=O)Nc3cc(F)cc4cccnc34)cn2)CCN1`, the growth was 89.5%.

With `Cn1c(COC(=O)NCCN2CCOCC2)nc2c(N3CCOCC3)nc(-c3ccccc3)nc21`, the growth was -52.5% (active).
